{"source": "PubChem BioAssay AID686978", "about": "(National Center for Advancing Translational Sciences (NCATS), 2013)", "note": "Several values for one entry are separate records, joined by “and”; a condition that tells them apart may be missing. Equal values may be shown once. The campaign covered roughly 420,000 compounds. About 64,000 (15%) were called active. Inconclusive results (about 27%) are left out. The entries come from a sample that favours actives as a whole. Where a call stands in place of a potency, no number is given. Unmarked numbers belong to inactive results. The call rests on the fitted dose curve; in most records, active means well fitted inhibition curve with a large enough effect; inconclusive means small, poorly fitted or top-dose-only effect; inactive means flat fitted curve, though single readings scatter. Potency means the concentration at half of the fitted maximal effect."}
{"experiment": "qHTS for Inhibitors of human tyrosyl-DNA phosphodiesterase 1 (TDP1): qHTS in cells in absence of CPT; further: nearly all actives have a fitted effect of over 55% in size", "details": "DT40 Tdp1-/- hTDP1 cells, no CPT, ATP luminescence, 48 h; series mostly up to 46.2 µM", "method_in_brief": "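Readout: luminescence from CellTiter-Glo after 30 min in the dark at RT. Cells: DT40 Tdp1-/- with stable hTDP1, 400/well. Exposure: compounds alone, ≥48 hr, 37 °C.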"}
{"smiles": "Cc1ccc(NC(=O)N(Cc2ccc3c(c2)OCO3)C2CCN(Cc3ccccc3)CC2)cc1F", "Potency": "23.1 µM (active)"}
{"smiles": "CN(C)C(=O)Oc1cc(OC(=O)N(C)C)cc(C(O)CNC(C)(C)C)c1", "note": "(stereo not drawn)", "Potency": "inactive"}
{"smiles": "CCCCCCN=C(CC)c1c(O)n(CCCC)c(=O)[nH]c1=O", "Potency": "25.9 µM (active)"}
{"smiles": "Cc1c(Oc2cc(NN3CCCCC3)c([N+](=O)[O-])cc2[N+](=O)[O-])cccc1[N+](=O)[O-]", "Potency": "inactive"}
{"smiles": "Cc1ccc(P(=S)(c2ccc(C)o2)N2CCOCC2)o1", "Potency": "inactive"}
{"smiles": "O=C1NC(=O)N(CCc2ccc(F)cc2)C(=O)/C1=C/C=C/c1ccccc1", "Potency": "6.51 µM (active)"}
{"smiles": "Cc1cccc(-n2c(O)c(/C=N/N3CCOCC3)c(=O)[nH]c2=S)c1", "Potency": "inactive"}
{"smiles": "NCCc1ccc(S(=O)(=O)F)cc1", "Potency": "inactive"}
{"smiles": "CC12CN3CC(C)(CN(C1)C3c1cccs1)C2", "note": "(stereo not drawn)", "Potency": "inactive"}
{"smiles": "CC(C)(c1ccc(OC[C@@H]2CO2)cc1)c1ccc(OC[C@H]2CO2)cc1", "Potency": "11.9 µM (active)"}
{"smiles": "N=c1ccccn1Cc1ccccc1", "Potency": "inactive"}
{"smiles": "COC(=O)C1=C(c2ccc(OCc3ccccc3)cc2)C[C@@H]2CC[C@H]1N2C(=O)NCc1ccc(Cl)cc1", "Potency": "16.4 µM (active)"}
{"smiles": "COc1ccc(-n2c(-c3ccccc3)nc3ccccc3c2=O)cc1", "Potency": "13 µM (active)"}
{"smiles": "CCOC(=O)[C@]12Cc3cc(OC)ccc3[C@H]1N(C(C)C)C(=O)c1ccccc12", "Potency": "6.51 µM (active)"}
{"smiles": "CN(C)c1nc(N(C)C)nc(N(C#N)CCCl)n1", "Potency": "inactive"}
{"smiles": "COC12CC[C@@]3(C[C@@H]1C(C)(O)C(C)(C)C)[C@H]1Cc4ccc(O)c5c4[C@@]3(CCN1CC1CC1)[C@H]2O5", "note": "(stereo partly drawn)", "Potency": "24.1 µM (active)"}
{"smiles": "CCCCC(=O)N/N=C/c1c(O)n(CCC2=CCCCC2)c(=O)[nH]c1=O", "Potency": "25.9 µM (active)"}
{"smiles": "COc1ccc2c(c1)NP(=S)(c1ccccc1)N2", "note": "(stereo not drawn)", "Potency": "16.4 µM (active)"}
{"smiles": "CN1CCN(Cc2ccccc2C(F)(F)F)CC1", "Potency": "inactive"}
{"smiles": "COc1ccccc1C(=O)N[C@@H]1c2ccccc2C2(CCN(Cc3nc(C(C)C)cs3)CC2)[C@H]1O", "Potency": "1.64 µM (active)"}
{"smiles": "COCCNC(=O)CN1C2CCC1CC(O)(c1cccnc1)C2", "note": "(stereo not drawn)", "Potency": "inactive"}
{"smiles": "C[C@@]12CCC3C(CC[C@@H]4CC(O)CC[C@@]34C)C1CCC2O", "note": "(stereo partly drawn)", "Potency": "inactive"}
{"smiles": "CCC1(CC(C)c2ccccc2)C(=O)NC(=O)NC1=O", "note": "(stereo not drawn)", "Potency": "inactive"}
{"smiles": "CN(C)C(=O)Oc1ccc2c(c1)O/C(=C\\c1ccccc1)C2=O", "Potency": "inactive"}
{"smiles": "CCOP(=S)(OCC)SCOC(=O)NCC(=O)OC", "Potency": "inactive"}
{"smiles": "c1ccc(CCN2CCC3(CC2)OCCO3)cc1", "Potency": "inactive"}
{"smiles": "CO[C@@H]1C[C@@H](C[C@H]2CC[C@H](C)[C@@H]([C@@H](C)C(=O)O)O2)O[C@]2(O[C@](C)([C@H]3CC[C@@](C)(C4OC([C@H]5O[C@@](O)(CO)[C@H](C)C[C@@H]5C)C[C@@H]4C)O3)C[C@H]2C)[C@@H]1C", "note": "(stereo partly drawn)", "Potency": "0.588 µM (active)"}
{"smiles": "CC(=NCc1ccc2c(c1)OCO2)c1c(O)[nH]c(=O)[nH]c1=O", "Potency": "inactive"}
{"smiles": "Cc1c(C(=O)O)cccc1-n1c(C)cc(/C=C2\\C(=O)NC(=O)N(c3ccc4c(c3)OCO4)C2=O)c1C", "Potency": "inactive"}
{"smiles": "CN(C)CCCN=Cc1c(O)n(Cc2ccco2)c(=O)[nH]c1=O", "Potency": "inactive"}
{"smiles": "Cc1ccc(Cn2c(C)c3cnn(CC(=O)N4CCC5(CC4)OCCO5)c(=O)c3c2C)cc1", "Potency": "14.6 µM (active)"}
{"smiles": "c1ccc(N2Cc3ccccc3-n3nncc3C2)nc1", "Potency": "inactive"}
{"smiles": "CN1CC[C@H](c2c(O)cc(O)c3c(=O)cc(-c4ccccc4Cl)oc23)[C@H](O)C1", "Potency": "0.0282 µM (active)"}
{"smiles": "CC(C)(C)[C@]1(O)C[C@@H]2OC(=O)C[C@@]23C(=O)O[C@@H]2OC(=O)[C@H](O)[C@]213", "Potency": "inactive"}
{"smiles": "COc1ccccc1NC(=O)N1C[C@@H]2C[C@@H](C1)c1cccc(=O)n1C2", "Potency": "inactive"}
{"smiles": "COc1ccc2[nH]cc(CCNCc3ccc(Br)cc3)c2c1", "Potency": "10.3 µM (active)"}
{"smiles": "CC1CNCCN1c1ccc(Cl)cc1", "note": "(stereo not drawn)", "Potency": "inactive"}
{"smiles": "O=Cc1cn(Cc2ccc(F)cc2Cl)c2ccccc12", "Potency": "18.4 µM (active)"}
{"smiles": "CCCCCn1c(=O)c(C(=O)Nc2c(C)n(C)n(-c3ccccc3)c2=O)c(O)c2ccccc21", "Potency": "4.61 µM (active)"}
{"smiles": "Cc1ccc(S(=O)(=O)N2CCCc3cc(NS(=O)(=O)c4cc(C)ccc4C)ccc32)cc1", "Potency": "13 µM (active)"}
{"smiles": "Cc1nc2nc(C)c(CCC(=O)N3CCC4(CC3)OCCO4)c(C)n2n1", "Potency": "inactive"}
{"smiles": "COC(=O)C1=C(c2cccc(OCc3ccccc3)c2)C[C@@H]2CC[C@H]1N2C(=O)NNCc1ccccc1", "Potency": "10.3 µM (active)"}
{"smiles": "CCC/C(=N\\O)c1c[nH]c2ccccc12", "Potency": "inactive"}
{"smiles": "CC(Cc1cccs1)NCc1ccc(Cl)cc1", "note": "(stereo not drawn)", "Potency": "inactive"}
{"smiles": "Cn1cc(C(=O)OCC(=O)N2CCCC2)c2ccccc21", "Potency": "inactive"}
{"smiles": "c1ccc2c(c1)[I+]c1ccccc1-2", "Potency": "33.5 nM (active) and 15.8 nM (active) and 126 nM (active)"}
{"smiles": "Cc1ccccc1N1C(=O)NC(=O)/C(=C\\c2cc(C)n(C)c2C)C1=O", "Potency": "inactive"}
{"smiles": "Cc1ncsc1CCCl", "Potency": "inactive"}
{"smiles": "Cc1cc(C=C2C(=O)NC(=O)NC2=O)c(C)n1-c1ccncc1", "Potency": "inactive"}
{"smiles": "COc1ccccc1C1=NCc2nnc(CSC)n2-c2ccc(Cl)cc21", "Potency": "inactive"}
{"smiles": "O=c1[nH]c(=S)n(C2CC2)c(O)c1/C=N/N1CCOCC1", "Potency": "inactive"}
{"smiles": "N[C@H](Cc1o[nH]c(=O)c1Cl)C(=O)O", "Potency": "inactive"}
{"smiles": "CC(Cc1ccccc1)NC=O", "note": "(stereo not drawn)", "Potency": "inactive"}
{"smiles": "CNC(=S)N/N=C1\\C2CN3CCN(C2)CC1(c1ccccc1)C3", "Potency": "inactive"}
{"smiles": "c1ccc(CCNC2CCCCCC2)cc1", "Potency": "inactive"}
{"smiles": "CCCCC/C=C\\C/C=C\\C/C=C\\CCCCCCC(=O)NCCO", "activity change, negative = growth inhibition": "-2.66% [at 4.12 µM]"}
{"smiles": "CC1CCCCN1Cc1cccnc1", "note": "(stereo not drawn)", "Potency": "inactive"}
{"smiles": "CC1CC=CCC12C(=O)NC(=S)NC2=O", "note": "(stereo not drawn)", "Potency": "inactive"}
{"smiles": "Cc1ccc(NC(=O)COc2ccc(-n3ccnc3)cc2)cc1Cl", "Potency": "20.6 µM (active)"}
{"smiles": "C[C@]12CCCCC1=CC(=O)C1C2CC[C@@]2(C)C1C[C@@H](F)[C@@H]2O", "note": "(stereo partly drawn)", "Potency": "16.4 µM (active)"}
{"smiles": "Cc1nc2ccccn2c1P(=S)(N1CCCCC1)N1CCCCC1", "Potency": "18.4 µM (active)"}
{"smiles": "CCOC(=O)C1CN(C)CCC1=O", "note": "(stereo not drawn)", "Potency": "inactive"}
{"smiles": "CC(=O)c1ccc(S(=O)(=O)N2CCN(c3nc4c(C)c(C)ccc4cc3C#N)CC2)cc1", "Potency": "12.6 µM (active)"}
{"smiles": "CN1CCN(Cc2ccc(OC(F)(F)F)cc2)CC1", "Potency": "inactive"}
{"smiles": "Cn1c(O)c(C=NCCN2CCNCC2)c(=O)n(C)c1=O", "Potency": "inactive"}
{"smiles": "ClC(Cl)(Cl)c1ccccc1", "Potency": "inactive"}
{"smiles": "CC(CCC(=O)O)C1CCC2C3C(O)C[C@@H]4CC(O)CC[C@@]4(C)C3CC[C@@]12C", "note": "(stereo partly drawn)", "Potency": "inactive"}
{"smiles": "CN1[C@@H]2CC[C@H]1CC(OC(=O)c1cc(Cl)cc(Cl)c1)C2", "note": "(stereo partly drawn)", "Potency": "13.3 µM (active) and 11.9 µM (active)"}
{"smiles": "CC(C)c1ccc(-n2c(O)c(/C=N/N3CCOCC3)c(=O)[nH]c2=S)cc1", "Potency": "inactive"}
{"smiles": "C[C@]12CCC3C(CC[C@H]4[C@H](O)[C@H](O)CC[C@]34C)C1CC[C@@H]2O", "note": "(stereo partly drawn)", "Potency": "inactive"}
{"smiles": "C[C@@]1([C@@H](NP(=O)(c2ccccc2)c2ccccc2)c2ccccc2)C[C@H]1CCO", "Potency": "18.4 µM (active)"}
{"smiles": "O=C1NC(=O)N(Cc2ccco2)C(=O)/C1=C\\c1cccn1CCOc1ccccc1", "Potency": "inactive"}
{"smiles": "O=C1C[C@@H]2OCC=C3CN4CC[C@]56c7ccccc7N1[C@H]5[C@H]2[C@H]3C[C@H]46", "note": "(tested in a mixture with another compound)", "Potency": "inactive"}
{"smiles": "COc1ccc(CNCCc2c[nH]c3ccccc23)cc1OC", "Potency": "18.4 µM (active)"}
{"smiles": "C[N+]1(C)CCOC(O)(c2ccc(-c3ccc(C4(O)C[N+](C)(C)CCO4)cc3)cc2)C1", "note": "(stereo not drawn)", "Potency": "inactive"}
{"smiles": "CCOc1ccc(-c2cc(C)[n+](CCN(CC)CC)c(-c3ccc(OCC)cc3)c2)cc1", "Potency": "0.184 µM (active)"}
{"smiles": "CCc1ccc(N(CC)C(=O)CCn2cnc3onc(-c4ccc(F)cc4)c3c2=O)cc1", "Potency": "13 µM (active)"}
{"smiles": "O=C(/C=C/c1cccs1)c1cc(Cl)ccc1OC(=O)N1CCOCC1", "Potency": "16.4 µM (active)"}
{"smiles": "CCCN(C/C=C/I)C1CCc2ccc(O)cc2C1", "note": "(stereo not drawn)", "Potency": "20.6 µM (active)"}
{"smiles": "CNC(=O)N(C)c1nnc(C(C)(C)C)s1", "Potency": "inactive"}
{"smiles": "Cc1ccc(S(=O)(=O)N(C)c2ccc(C(=O)NCC3(N(C)C)CCCCC3)cc2)cc1", "Potency": "inactive"}
{"smiles": "NC(=O)Nc1cccc(C(F)(F)F)c1", "Potency": "inactive"}
{"smiles": "CCOc1cccc(=NC2CCCCC2)c2c(C)[nH]c(C)c12", "Potency": "5.8 µM (active)"}
{"smiles": "CCc1nnc(NS(=O)(=O)c2ccc(N=Cc3c(O)n(-c4ccccc4)c(=O)[nH]c3=O)cc2)s1", "Potency": "inactive"}
{"smiles": "CC1([N+](=O)[O-])COP(=O)(Nc2ccc(F)cc2)OC1", "note": "(stereo not drawn)", "Potency": "inactive"}
{"smiles": "COC(=O)CN(CCCl)P1(=O)OCCCN1CCCl", "note": "(stereo not drawn)", "Potency": "inactive"}
{"smiles": "CC(=NCC1CCCO1)c1c(O)n(-c2ccccc2)c(=O)[nH]c1=O", "note": "(stereo not drawn)", "Potency": "inactive"}
{"smiles": "O=c1[nH]c(=O)n(CCc2ccccc2)c(O)c1/C=N/N1CCOCC1", "Potency": "inactive"}
{"smiles": "O=C(N/N=C/c1c(O)n(C2CC2)c(=S)[nH]c1=O)c1ccccc1Cl", "Potency": "inactive"}
{"smiles": "CN1CCN(c2cc(N3CCNCC3)ccc2[N+](=O)[O-])CC1", "Potency": "7.31 µM (active)"}
{"smiles": "Cc1ccc2c(c1)C1CN(C)CCC1N2C(=O)Cn1nnc(-c2ccccc2F)n1", "note": "(stereo not drawn)", "Potency": "inactive"}
{"smiles": "Cc1cccc(NC(=O)OC2CN3CCC2CC3)c1", "note": "(stereo not drawn)", "Potency": "inactive"}
{"smiles": "CCOP(=O)(OCC)C(NC(=O)c1ccc(C)cc1)C(Cl)(Cl)Cl", "note": "(stereo not drawn)", "Potency": "inactive"}
{"smiles": "CC(=O)c1c(O)c(C)c(O)c(Cc2c(O)c3c(c(C(=O)/C=C/c4ccccc4)c2O)OC(C)(C)C=C3)c1O", "Potency": "8.91 µM (active) and 19.8 µM (active) and 13.3 µM (active)"}
{"smiles": "CC1C2Cn3c(nc4ccccc43)C1N(C)O2", "note": "(stereo not drawn)", "Potency": "inactive"}
{"smiles": "CC(=O)N(C1=NCCCS1)c1ccccc1F", "Potency": "inactive"}
{"smiles": "CCN(CC)c1ccc([N+](=O)[O-])c2cccnc12", "Potency": "inactive"}
{"smiles": "CCOCCCNC(=O)c1c(NC(=O)c2nc(SC)ncc2Cl)sc2c1CCCC2", "Potency": "11.6 µM (active)"}
